Most compounds without a hit are left out; they make up all but 4.5% or so of the library.
Mdm2 MdmX PPI – inhibitors of human Mdm2-MdmX association, primary screen, cell-based, luminescence, split luciferase, SaOS-2, uHTS; SaOS-2 split-luciferase Mdm2/MdmX complementation; AID 485346, 2010; inhibition, % at 8 µM; 330,000 tested, 3% active;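 active means inhibition of at least 50% at 8 µM in the primary screen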
Target sequence (O15151 whole entry, looked up): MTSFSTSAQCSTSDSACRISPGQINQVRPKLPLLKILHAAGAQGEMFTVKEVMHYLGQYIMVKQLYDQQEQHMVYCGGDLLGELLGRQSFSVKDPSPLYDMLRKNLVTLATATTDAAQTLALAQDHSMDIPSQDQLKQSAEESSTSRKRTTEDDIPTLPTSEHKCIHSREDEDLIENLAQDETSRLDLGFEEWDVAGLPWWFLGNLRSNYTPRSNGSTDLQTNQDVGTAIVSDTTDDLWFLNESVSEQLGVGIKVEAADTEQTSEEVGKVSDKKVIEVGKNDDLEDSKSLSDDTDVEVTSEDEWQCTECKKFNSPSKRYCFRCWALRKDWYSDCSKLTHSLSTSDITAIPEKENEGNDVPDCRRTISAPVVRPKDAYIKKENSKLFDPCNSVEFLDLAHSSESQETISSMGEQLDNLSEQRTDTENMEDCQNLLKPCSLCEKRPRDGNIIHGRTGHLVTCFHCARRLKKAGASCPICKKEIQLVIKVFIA
Target sequence (Q00987 whole entry, looked up): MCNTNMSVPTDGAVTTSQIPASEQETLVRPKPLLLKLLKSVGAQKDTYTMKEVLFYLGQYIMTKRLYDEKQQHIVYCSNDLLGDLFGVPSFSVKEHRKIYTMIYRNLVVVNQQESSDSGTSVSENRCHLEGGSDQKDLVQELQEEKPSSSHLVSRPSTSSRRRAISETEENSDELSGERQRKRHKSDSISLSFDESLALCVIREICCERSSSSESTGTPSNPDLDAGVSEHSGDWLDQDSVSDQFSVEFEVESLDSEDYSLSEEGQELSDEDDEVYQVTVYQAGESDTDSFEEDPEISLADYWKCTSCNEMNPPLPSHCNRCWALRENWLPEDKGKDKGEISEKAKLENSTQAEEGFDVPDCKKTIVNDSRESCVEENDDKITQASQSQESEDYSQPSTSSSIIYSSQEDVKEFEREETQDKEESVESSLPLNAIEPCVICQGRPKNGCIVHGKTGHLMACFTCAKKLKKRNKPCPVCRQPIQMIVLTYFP
697 NFkB inh – inhibitors of PMA/ionomycin-induced NF-kB reporter, 697 cells, primary screen, B-cell NF-kB inhibitor project, cell-based, luminescence, uHTS. 697 B-cell NF-kB luciferase reporter, 16 h. 330,000 tested, 0.33% active. inhibition, % at 4 µM; in the data active means inhibition above about 35%
Beta apoptosis – inhibitors of cytokine-induced beta cell apoptosis, primary screen, luminescence; INS-1E cytokine-induced death, ATP luminescence, 48 h; percent of positive-control rescue, neutral wells zero; protection from apoptosis, % (concentration not given with the values); 300,000 tested, 0.8% active; AID 435005, 2010;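 active means Every replicate reaches about 75%, or at least half do and their mean reaches it too, limit read from the data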;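 further: 0% = cytokine-treated negative control wells and 100% = positive control rescue; higher means more ATP so stronger rescue from cytokine killing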
CSC inhib – cancer stem cell viability inhibitors, primary screen, luminescence; cancer stem cell-like cells viability; inhibition, % at 7.5 µM; 300,000 tested, 1.1% active; AID 2717, 2010; in the data active means inhibition above about 75%; tested in HMLE shEcad cells
Gli-Sufu block – Gli-Sufu pathway antagonists, primary screen, luciferase luminescence, Sufu-KO-LIGHT cells, uHTS; Sufu-KO-LIGHT fibroblasts, Gli luciferase reporter luminescence; 340,000 tested, 0.74% active; inhibition, % at 5 µM;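 active means inhibition above about 55%, limit read from the data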;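 further: 0% = DMSO-treated cells and 100% = wells with medium but no cells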
Jurkat NFkB inh – inhibitors of induced NF-kB luciferase reporter, primary screen, TCR NF-kB activation inhibitor project, cell-based, luminescence, uHTS; Jurkat, PMA/ionomycin-induced NF-kB luciferase reporter; 330,000 tested, 0.53% active; inhibition, % at 4 µM; in the data active means inhibition above about 50%
Mdm2 MdmX conf – Mdm2-MdmX complex disruptors, retested hits, confirmation, luminescence, single concentration; shares compounds with Mdm2 MdmX PPI; Mdm2-MdmX binding, luminescent assay; inhibition, % at 8 µM; 10,000 tested, 55% active; AID 489028, 2010; in the data active means inhibition above about 40%
Gli antag conf – Gli-SUFU pathway antagonists, confirmation, single concentration, luciferase luminescence, Sufu-KO-LIGHT cells; shares compounds with Gli-Sufu block; inhibition, % at 5 µM; Gli luciferase reporter; 2,500 tested, 40% active;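 active means mean inhibition at 5 µM reaching about 45%, limit read from the data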;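 further: plate controls were DMSO-treated cells for no effect and wells lacking cells for full effect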
Gli cytotox – cytotoxicity in Sufu-KO-LIGHT cells, confirmation, cytotoxicity control for Gli-SUFU antagonist project, cell-based, ATP luminescence, single concentration; shares compounds with Gli-Sufu block; cytotoxicity, % at 5 µM; 2,500 tested, 32% active; AID 651994, 2013;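 active means mean cytotoxicity at 5 µM above about 25%, limit read from the data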;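 further: cells exposed to compound overnight for roughly 16 to 18 hours; plate controls were DMSO wells with cells for no effect and medium without cells for full effect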
Wnt3a counter – Wnt3a reporter signal inhibition, confirmation, counter-screen for Gli-SUFU antagonist project, Wnt-LIGHT cells, luminescence, single concentration; shares compounds with Gli-Sufu block; Wnt3a-driven luciferase reporter; inhibition, % at 6.25 µM; 2,500 tested, 20% active; AID 651995, 2013;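 active means mean inhibition above about 25%, limit read from the data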
The depositor's hits bear a star.

Screening Cc1ccc(S(=O)(=O)NCc2ccncc2)cc1 returned Mdm2 MdmX PPI 4.2, 697 NFkB inh -28.2, Beta apoptosis 53.2, CSC inhib -7.4, Gli-Sufu block 70.7*, Jurkat NFkB inh 34.9, Gli antag conf 57.4*, Gli cytotox 33.5* and Wnt3a counter 20.6.
Screening CCOC(=O)c1nn(-c2ccccc2)c(-c2ccccc2)c1C(=O)c1ccccc1 returned Mdm2 MdmX PPI -11.2, 697 NFkB inh 12.8, Beta apoptosis 1.5, CSC inhib 5.5, Gli-Sufu block 0.4 and Jurkat NFkB inh -11.5.
O=C(C1CC1)N1CCN(c2ccc([N+](=O)[O-])cc2)CC1 was read as Mdm2 MdmX PPI 20.3, 697 NFkB inh 4.0, Beta apoptosis -2.1, CSC inhib -6.7, Gli-Sufu block 53.0, Jurkat NFkB inh 0.1, Gli antag conf 22.7, Gli cytotox 11.4 and Wnt3a counter 1.1.
CCOc1ccc(Nc2ccnc3cc(Cl)ccc23)cc1 was read as Mdm2 MdmX PPI 22.9, 697 NFkB inh 30.1, Beta apoptosis 9.9, CSC inhib 44.1, Gli-Sufu block 16.3 and Jurkat NFkB inh 3.4.
CCOC(=O)N1CCN(Cc2ccccn2)CC1 was read as Mdm2 MdmX PPI -19.1, 697 NFkB inh 1.1, Beta apoptosis -1.2, CSC inhib -12.6 and Jurkat NFkB inh -7.8.
Cc1cccc(C(=O)NCC(=O)NC2CCC(C)CC2)c1 (stereo not given) was read as Mdm2 MdmX PPI 9.3, 697 NFkB inh -3.9, Beta apoptosis -4.4, CSC inhib -11.6, Gli-Sufu block -15.2 and Jurkat NFkB inh 5.5.
`Cc1cc(C)c2oc(C(=O)Nc3ccc(S(=O)(=O)N4CCC(C)CC4)cc3)cc(=O)c2c1` gave Mdm2 MdmX PPI 29.5, 697 NFkB inh 4.4, Beta apoptosis 0.2, CSC inhib 0.8, Gli-Sufu block 35.8 and Jurkat NFkB inh 33.7.
`O=C(NCCC(=O)N1CCC2(CC1)NCCc1[nH]cnc12)c1ccc(F)c(F)c1` gave Mdm2 MdmX PPI 33.4, 697 NFkB inh -6.5, Beta apoptosis -3.7, CSC inhib -7.4, Gli-Sufu block -5.2 and Jurkat NFkB inh 7.4.
Cc1ccc(C)c(-c2cc(C(=O)N/N=C/c3cccnc3)c3ccccc3n2)c1 was read as Mdm2 MdmX PPI 13.8, 697 NFkB inh 12.6, Beta apoptosis 33.1, CSC inhib -3.4, Gli-Sufu block 52.2, Jurkat NFkB inh 13.9, Gli antag conf 18.9, Gli cytotox 7.4 and Wnt3a counter -39.9.
Screening CCCn1c(SCC(=O)Nc2nc(-c3ccc(OC)cc3)cs2)nc2c1c(=O)n(C)c(=O)n2C returned Mdm2 MdmX PPI 68.4*, 697 NFkB inh -23.5, Beta apoptosis -1.5, CSC inhib 11.1, Gli-Sufu block 59.2*, Jurkat NFkB inh 14.6, Mdm2 MdmX conf 13.2, Gli antag conf 50.8*, Gli cytotox 11.8 and Wnt3a counter 4.7.
`COc1cc(NC(=S)N2CCCC2)cc(OC)c1` gave Mdm2 MdmX PPI 3.0, 697 NFkB inh -28.4, Beta apoptosis -0.3, CSC inhib -15.3, Gli-Sufu block -35.9 and Jurkat NFkB inh 10.2.
For CC(=O)Nc1ccc(S(=O)(=O)N2CCC(N3CCCCCC3)CC2)cc1 the results were Mdm2 MdmX PPI -21.1, 697 NFkB inh 3.5, CSC inhib -4.0, Gli-Sufu block 39.2 and Jurkat NFkB inh -6.1.
For Cc1cc(S(=O)(=O)NCc2ccncc2)c(C)cc1Br the results were Mdm2 MdmX PPI 24.4, 697 NFkB inh 0.2, Beta apoptosis 74.7*, CSC inhib -3.2, Gli-Sufu block 66.5*, Jurkat NFkB inh 37.4, Gli antag conf 62.4*, Gli cytotox 18.9 and Wnt3a counter 37.5*.
`CCOc1ccc(NC(=O)c2ccccc2C(=O)c2ccccc2)cc1OCC` gave Mdm2 MdmX PPI -2.8, 697 NFkB inh -16.2, CSC inhib -12.6, Gli-Sufu block -4.7 and Jurkat NFkB inh -4.3.
Screening CCCC(=O)Nc1c2c(nn1-c1ccc(OC)cc1)CS(=O)C2 (stereo not given) returned Mdm2 MdmX PPI -7.0, 697 NFkB inh -17.5, Beta apoptosis -6.2, CSC inhib -20.3, Gli-Sufu block 50.9, Jurkat NFkB inh 3.0, Gli antag conf 8.0, Gli cytotox 18.1 and Wnt3a counter -0.2.
CCn1cc(C(=O)O)c(=O)c2cc(F)c(N3CCN(C(=S)Nc4ccccc4OC)CC3)cc21 was read as Mdm2 MdmX PPI -7.8, 697 NFkB inh 14.1, Beta apoptosis 6.3, CSC inhib -10.3, Gli-Sufu block 2.4 and Jurkat NFkB inh 2.6.
Screening CCOc1ccc2nc(N3CCCC(C(=O)NCCCN4CCCCC4)C3)sc2c1 (stereo not given) returned Mdm2 MdmX PPI -7.5, 697 NFkB inh -29.3, Beta apoptosis 2.1, CSC inhib -12.6, Gli-Sufu block 65.5*, Jurkat NFkB inh -27.3, Gli antag conf 20.1, Gli cytotox 11.3 and Wnt3a counter -212.5.
For O=C(Nc1cccc(OCC(=O)N2CCOCC2)c1)c1ccc(C(F)(F)F)cc1 the results were Mdm2 MdmX PPI 2.1, 697 NFkB inh 10.6, Beta apoptosis 1.8, CSC inhib -1.8, Gli-Sufu block -5.5 and Jurkat NFkB inh 3.2.
O=C(OC(c1ccccc1)c1nccc2ccccc12)c1ccccc1 (stereo not given) was read as Gli-Sufu block 64.6*, Gli antag conf 78.7*, Gli cytotox 28.1* and Wnt3a counter 91.6*.
CCn1nnnc1SCC(=O)N(C)C1CCS(=O)(=O)C1 (stereo not given) was read as Mdm2 MdmX PPI 12.7, 697 NFkB inh 20.8, Beta apoptosis -7.9, Gli-Sufu block -5.3 and Jurkat NFkB inh 8.8.
`CC1(C)Cc2c(sc3nc(-c4ccccc4)n(N)c(=O)c23)CO1` gave Mdm2 MdmX PPI 23.8, 697 NFkB inh -14.6, Beta apoptosis 8.7, CSC inhib -8.2, Gli-Sufu block 74.0*, Jurkat NFkB inh -15.3, Gli antag conf 5.8, Gli cytotox -6.9 and Wnt3a counter -73.7.

From PubChem BioAssay
